Source: ChEMBL document CHEMBL3988442, “University of Dundee, Small-Polar-MMV Screening Library” (2021)

molecular target: T1, Aspartate--tRNA(Asp/Asn) ligase (Mycobacterium tuberculosis (strain ATCC 25618 / H37Rv)) (UniProt P9WFW3); experiment: Assay for Asp RNA synthetase-1 from Mycobacterium tuberculosis; format: functional; set-up: scale not given: direction of the effect not stated beside the values; conditions: 30 µM; further: in the data most compounds retested in dose-response had high values
T1 sequence (whole entry): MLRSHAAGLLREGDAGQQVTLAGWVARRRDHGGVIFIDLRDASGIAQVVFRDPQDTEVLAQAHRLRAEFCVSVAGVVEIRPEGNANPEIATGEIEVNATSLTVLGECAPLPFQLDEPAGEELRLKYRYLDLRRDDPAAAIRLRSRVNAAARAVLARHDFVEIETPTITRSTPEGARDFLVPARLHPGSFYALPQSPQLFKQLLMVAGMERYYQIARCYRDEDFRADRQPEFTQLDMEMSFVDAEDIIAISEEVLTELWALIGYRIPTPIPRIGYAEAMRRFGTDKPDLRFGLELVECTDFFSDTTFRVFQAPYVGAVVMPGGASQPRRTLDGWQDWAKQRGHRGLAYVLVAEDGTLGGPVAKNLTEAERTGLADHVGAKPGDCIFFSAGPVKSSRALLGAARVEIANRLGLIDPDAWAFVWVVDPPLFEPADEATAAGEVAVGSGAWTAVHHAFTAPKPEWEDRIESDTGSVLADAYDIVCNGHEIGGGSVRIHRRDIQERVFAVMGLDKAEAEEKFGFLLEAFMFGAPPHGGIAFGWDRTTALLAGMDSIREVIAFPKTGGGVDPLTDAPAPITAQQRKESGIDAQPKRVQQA

Compound	Percent Effect [%]
O=C1CC(c2cccnc2)C2(CCN(S(=O)(=O)C3CC3)CC2)N1 (stereo not given)	-1.76
COc1cccc2c1OCC(C(=O)N(C)CCCc1cnn(C)c1)C2 (stereo not given)	9.43
CCC1=N[C@@]2(CC[C@@H]3CN(S(=O)(=O)N(C)C)C[C@@H]32)C(=O)N1CC(C)C	2
CC(=O)NCC(=O)N1Cc2nccn2CC(Cn2cccn2)C1 (stereo not given)	-1.48
CC(O)CC(C)(C)CNC(=O)NCc1cccc(-n2cncn2)c1 (stereo not given)	-1.59
CS(=O)(=O)NCC1CCCN(C(=O)c2ccc(Cl)o2)C1 (stereo not given)	1.23
COCC(=O)N1CCC(c2cccc(Cc3ccc(F)cc3)n2)CC1	1.18
O=C(Cn1cc(C(=O)O)ccc1=O)NCc1ccc(F)c(Cl)c1	3.08
Cc1nc(N)sc1C(=O)N1CCCC(c2nccn2CCCN(C)C)C1 (stereo not given)	-0.893
CC(C)c1nnc2n1CC(CNCc1ccncc1)CC2 (stereo not given)	-2.34
CN(Cc1cn2ccccc2c1C#N)C1CCCN(c2cccnn2)C1 (stereo not given)	0.694
c1cc(CN2CCCC(c3noc(C4CC4)n3)C2)no1 (stereo not given)	-0.285
COc1ccc2cc(C(=O)N3CCCCC3CC(N)=O)[nH]c2c1 (stereo not given)	-1.12
CC(C)c1nc(C2CCCN2CCCc2nc3ccccc3o2)no1 (stereo not given)	-3.53
CCC(C)c1noc(C2CCN(C(=O)c3cccnc3)CC2)n1 (stereo not given)	17
Cc1cc(C2CCCN(CCCS(=O)(=O)c3ccccc3)C2)n[nH]1 (stereo not given)	3.14
CC(C)OCCCNC(=O)CN1CCC(N2CCN(C)C2=O)CC1	-3
CN(C)C(=O)CS(=O)(=O)Cc1cc(Cl)c2c(c1)OCO2	0.927
COC[C@@]12CCO[C@@H]1CCN(Cc1ccccc1F)C2	0.843
CCc1nnc2n1CCN(Cc1ccc3c(c1)OCCO3)C2	4.98

Compound	Percent Effect [%]
Cc1cn2c(n1)CCC(NC(=O)c1cc(Br)cn1C)C2 (stereo not given)	-1.87
Cc1cc(C)nc(N2CCN(C(=O)c3cc(Cl)c[nH]3)CC2)n1	1.48
CCc1nc(C(=O)NCc2ccc(N3CCNC(=O)C3)c(F)c2)c[nH]1	2.49
CN(Cc1ccc(F)cc1)C(=O)CN1CCOC(Cn2cncn2)C1 (stereo not given)	3.63
COc1ccccc1C(O)CNC(=O)Nc1ncccc1C (stereo not given)	-3.63
CCN1CCN(c2ccc(F)cc2C(C)NCc2ccncc2)CC1 (stereo not given)	-0.494
CCn1nc2c(cc1=O)CN(Cc1nc3ccccc3c(=O)[nH]1)CC2	-3.91
O=C(N1CCCC1)N1Cc2nccn2CC(CN2CCCC2)C1 (stereo not given)	-5.76
CC1CCN(S(=O)(=O)c2cccn(CC(=O)N3CCOCC3)c2=O)CC1	-4.3
O=C(CCc1ccccc1)N1CCC(N2CCNC2=O)CC1	1.87
Cc1ccsc1CN(CCN(C)C)Cc1ccccn1	-0.167
CC(NC(=O)NCCNc1cnccn1)c1cccs1 (stereo not given)	-0.971
O=C(NC1COC2(CCN(Cc3ccccn3)CC2)C1)c1ccccn1 (stereo not given)	-7.74
CCc1ccc(S(=O)(=O)N2CCC3(CC(C(=O)NC)=NO3)C2)cc1 (stereo not given)	-3.62
Cc1cnn(CC2CN(Cc3nnc(-c4occc4C)o3)CCO2)c1 (stereo not given)	2.04
O=C(NCCN1CCCCC1)c1scnc1Cl	-1.07
COc1ccc(F)cc1CN1CCCC(c2cc(C(N)=O)[nH]n2)C1 (stereo not given)	-5.13
Cc1ccc(F)cc1S(=O)(=O)N(C)CC(N)=O	2.69
COc1ccc(CCN2CCN(C(=O)c3scnc3C)CC2)cc1	0.928
c1ccc(-n2ncc(CNCC3CCCN3c3cccnn3)n2)cc1 (stereo not given)	4.5

molecular target: Shiga toxin 2 (Escherichia coli O157:H7) (UniProt P09385+P09386); experiment: E. coli 0.157:H7 Shiga Toxin SOP - stx2 screening assay; format: functional; set-up: scale not given: direction of the effect not stated beside the values; conditions: 30 µM

Compound	Percent Effect [%]
O=C1CC(c2cccnc2)C2(CCN(S(=O)(=O)C3CC3)CC2)N1 (stereo not given)	4.96
COc1cccc2c1OCC(C(=O)N(C)CCCc1cnn(C)c1)C2 (stereo not given)	-7.98
CCC1=N[C@@]2(CC[C@@H]3CN(S(=O)(=O)N(C)C)C[C@@H]32)C(=O)N1CC(C)C	9.58
CC(=O)NCC(=O)N1Cc2nccn2CC(Cn2cccn2)C1 (stereo not given)	0.581
CC(O)CC(C)(C)CNC(=O)NCc1cccc(-n2cncn2)c1 (stereo not given)	7
CS(=O)(=O)NCC1CCCN(C(=O)c2ccc(Cl)o2)C1 (stereo not given)	-7.98
COCC(=O)N1CCC(c2cccc(Cc3ccc(F)cc3)n2)CC1	-10.6
O=C(Cn1cc(C(=O)O)ccc1=O)NCc1ccc(F)c(Cl)c1	-51.8
Cc1nc(N)sc1C(=O)N1CCCC(c2nccn2CCCN(C)C)C1 (stereo not given)	12.2
CC(C)c1nnc2n1CC(CNCc1ccncc1)CC2 (stereo not given)	-14.7
CN(Cc1cn2ccccc2c1C#N)C1CCCN(c2cccnn2)C1 (stereo not given)	-75.3
c1cc(CN2CCCC(c3noc(C4CC4)n3)C2)no1 (stereo not given)	4.12
COc1ccc2cc(C(=O)N3CCCCC3CC(N)=O)[nH]c2c1 (stereo not given)	4.87
CC(C)c1nc(C2CCCN2CCCc2nc3ccccc3o2)no1 (stereo not given)	17.3
CCC(C)c1noc(C2CCN(C(=O)c3cccnc3)CC2)n1 (stereo not given)	-27.8
Cc1cc(C2CCCN(CCCS(=O)(=O)c3ccccc3)C2)n[nH]1 (stereo not given)	4.75
CC(C)OCCCNC(=O)CN1CCC(N2CCN(C)C2=O)CC1	-14.1
CN(C)C(=O)CS(=O)(=O)Cc1cc(Cl)c2c(c1)OCO2	25.6
COC[C@@]12CCO[C@@H]1CCN(Cc1ccccc1F)C2	-24.5
CCc1nnc2n1CCN(Cc1ccc3c(c1)OCCO3)C2	15.5

Compound	Percent Effect [%]
Cc1cn2c(n1)CCC(NC(=O)c1cc(Br)cn1C)C2 (stereo not given)	-34.8
Cc1cc(C)nc(N2CCN(C(=O)c3cc(Cl)c[nH]3)CC2)n1	-6.42
CCc1nc(C(=O)NCc2ccc(N3CCNC(=O)C3)c(F)c2)c[nH]1	-51.1
CN(Cc1ccc(F)cc1)C(=O)CN1CCOC(Cn2cncn2)C1 (stereo not given)	-0.222
COc1ccccc1C(O)CNC(=O)Nc1ncccc1C (stereo not given)	8.45
CCN1CCN(c2ccc(F)cc2C(C)NCc2ccncc2)CC1 (stereo not given)	14.3
CCn1nc2c(cc1=O)CN(Cc1nc3ccccc3c(=O)[nH]1)CC2	1.48
O=C(N1CCCC1)N1Cc2nccn2CC(CN2CCCC2)C1 (stereo not given)	1.77
CC1CCN(S(=O)(=O)c2cccn(CC(=O)N3CCOCC3)c2=O)CC1	-33
O=C(CCc1ccccc1)N1CCC(N2CCNC2=O)CC1	26
Cc1ccsc1CN(CCN(C)C)Cc1ccccn1	1.36
CC(NC(=O)NCCNc1cnccn1)c1cccs1 (stereo not given)	-34.6
O=C(NC1COC2(CCN(Cc3ccccn3)CC2)C1)c1ccccn1 (stereo not given)	-29.1
CCc1ccc(S(=O)(=O)N2CCC3(CC(C(=O)NC)=NO3)C2)cc1 (stereo not given)	-7.42
Cc1cnn(CC2CN(Cc3nnc(-c4occc4C)o3)CCO2)c1 (stereo not given)	12.3
O=C(NCCN1CCCCC1)c1scnc1Cl	30.3
COc1ccc(F)cc1CN1CCCC(c2cc(C(N)=O)[nH]n2)C1 (stereo not given)	1.05
Cc1ccc(F)cc1S(=O)(=O)N(C)CC(N)=O	-5.32
COc1ccc(CCN2CCN(C(=O)c3scnc3C)CC2)cc1	0.201
c1ccc(-n2ncc(CNCC3CCCN3c3cccnn3)n2)cc1 (stereo not given)	8.59
